A selection: hits, their analogues and other compounds. The true share with any hit is near 7.1%.
MCF10A rerep = DNA re-replication induction in MCF 10a cells. MCF 10A DNA re-replication, Hoechst nuclear intensity, 48 h. Potency, µM (top dose mostly 46.1 µM), usual class: activators. hit rate 2.9% among 350,000. AID 624296; further: nearly all actives have a fitted effect of over 50% in size
PINK1 expr mod = PINK1 expression modulation; PINK1 immunofluorescence, high-content cytometry, 24 h; AID 624263; Potency, µM (series often up to 76.6 µM), actives largely listed as activators; hit rate 0.2% among 410,000; active means well fitted activation curve with a large enough effect; inconclusive means small, poorly fitted or top-dose-only effect; cell line not stated here; further: nearly all actives have a fitted effect of over 65% in size
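PINK1 protein level read as immunofluorescence by microplate cytometer in a fixed, stained stable cell line after 24 h exposure to five compound concentrations, with CCCP as control.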
SW480 rerep = induces DNA re-replication in SW480 colon adenocarcinoma cells; Potency, µM (top dose mostly 46.1 µM), hits mostly activators; hit rate 1.8% among 340,000; AID 624297; SW480 DNA re-replication, Hoechst DNA content imaging, 48 h; further: nearly all actives have a fitted effect of over 55% in size
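Cells (250 per well) received 23 nL compound or DMSO by pin tool and were kept 48 hr at 37 C, 5% CO2. Nuclei were then stained with Hoechst for 40 min and scanned for DNA content.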
ATXN viability = cell viability loss in ATXN counter-screen. AID 651635. Potency, µM (titrated, usually from 56.7 µM), most hits filed as cytotoxic. hit rate 0.49% among 400,000. S2 cells (HEK-293 line with an ATXN2-luciferase reporter) viability, CellTiter-Fluor protease fluorescence, 24 h; further: nearly all actives have a fitted effect of over 40% in size
IL1B secr inh = inhibitors of inflammasome signaling (IL-1 beta secretion). AID 743279. activity change, % at 57.5 µM. THP-1 LPS/ATP IL-1B secretion, AlphaLISA, 16 h; stronger effect = lower value. hit rate 4.7% among 360,000; in the data active means activity change below about -50%; inconclusive means mostly about -30% to -49%
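THP-1 cells pretreated 1 hr with compounds (up to 57.5 uM final), then stimulated with LPS (250 ng/mL final) plus ATP (1.25 mM final); secreted IL-1B measured by AlphaLISA after 16 hr, decreased signal indicating inhibition.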
ATXN2 expr inh = reduces ATXN2 reporter expression in HEK-293 cells; HEK-293 ATXN2-luciferase reporter, luminescence, 24 h; Potency, µM (titrated, usually from 57 µM), usual class: inhibitors; hit rate 0.72% among 360,000; AID 1745845; further: nearly all actives have a fitted effect of over 55% in size
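qHTS (up to 57 uM final) was run with 24 h compound exposure of reporter cells at 37 °C. Each well was multiplexed: SteadyGlo luminescence measured ATXN2-luciferase expression after a fluorogenic Gly-Phe-AFC viability readout (25 uM final).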
Of the large screens only hits and unclear results are named; the others gave an inactive call. Unless noted, the call rests on the fitted dose curve; in most records, active means well fitted curve in the direction sought with a large enough effect; inconclusive means small, poorly fitted or top-dose-only effect, or another doubt; inactive means no such curve, though single readings can be large; an effect the other way counts as inactive or inconclusive.

COc1cc(C)cc(C(=O)C=Cc2ccccc2)c1O	MCF10A rerep inconclusive, SW480 rerep inconclusive, IL1B secr inh -59
COc1ccc(Cn2c(SCc3ccc(C(=O)NCc4cccs4)cc3)nc3cccnc32)cc1	none (no result: MCF10A rerep, SW480 rerep, ATXN viability, IL1B secr inh, ATXN2 expr inh)
Cc1ccc(-c2ccc(/C=N\NC(=O)C3C(=O)NCC3c3ccccc3)o2)cc1Cl (configuration not stated)	MCF10A rerep inconclusive, SW480 rerep inconclusive, ATXN viability inconclusive, IL1B secr inh -54.9, ATXN2 expr inh inconclusive
CCc1ccc(CNC(=O)CCn2c(=O)c3cccn3c3ccc(F)cc32)cc1	none (no result: MCF10A rerep, SW480 rerep, ATXN viability, IL1B secr inh, ATXN2 expr inh)
O=C1c2ccccc2N[C@@H]2C=CC[C@@H]2N1O	SW480 rerep 25.9µM
O=C(Nc1ccccc1)C1=C[C@H](c2ccc(Br)cc2)C[C@H](OCc2ccc(CO)cc2)O1	MCF10A rerep inconclusive, ATXN viability inconclusive, IL1B secr inh -53
Cc1cc(N)n2nc(-c3ccccc3)cc2n1	MCF10A rerep inconclusive, IL1B secr inh -71.8
CCCOc1ccccc1/C=C1/C(=O)ON=C1C	IL1B secr inh -52
CCOC(=O)C1=C[C@@H](CC)N(S(=O)(=O)c2ccccc2)[C@H]1c1ccccc1	none (no result: MCF10A rerep, SW480 rerep)
COc1ccccc1C(=O)N[C@@H]1c2ccccc2C2(CCN(Cc3nccs3)CC2)[C@H]1OC	none (no result: MCF10A rerep, SW480 rerep, IL1B secr inh, ATXN2 expr inh)
CCOC(=O)N(C)c1c(CC)nc2c(OCc3ccc(S(C)(=O)=O)cc3)cccn12	none (no result: MCF10A rerep, SW480 rerep)
COc1cccc(CNC(=O)c2cc3n(n2)CCCN(Cc2ccc(C)cc2)C3=O)c1OC	none (no result: MCF10A rerep, SW480 rerep, IL1B secr inh)
Cc1ccc(C)c(NC(=O)CN(C)C(=O)c2cc([N+](=O)[O-])ccc2N2CCOCC2)c1	none
CCOc1ccc(/C=N/NC(=O)c2c(C)n(C)c3ccc(OC)cc23)cc1	MCF10A rerep 12µM, PINK1 expr mod inconclusive, SW480 rerep inconclusive
COc1cccc(CNC(=O)c2cnc(N3CCCC3)nc2C)c1	none (no result: MCF10A rerep, SW480 rerep, IL1B secr inh)
CNC1CCc2cc(OC)c(OC)c(OC)c2-c2ccc(OC)c(=O)cc21 (configuration not stated)	MCF10A rerep 0.075µM, SW480 rerep 0.12µM (no result: PINK1 expr mod, ATXN viability, IL1B secr inh, ATXN2 expr inh)
O=C(CCCCCCC(=O)Nc1ccc([C@H]2O[C@@H](CSc3nc(-c4ccccc4)c(-c4ccccc4)o3)C[C@@H](c3ccc(CO)cc3)O2)cc1)NO	none (no result: MCF10A rerep, PINK1 expr mod, SW480 rerep, ATXN viability, IL1B secr inh)
COc1cc2c[n+](C)c3c4ccccc4ccc3c2cc1OC	SW480 rerep inconclusive, IL1B secr inh -112
CC(=O)Oc1ccc2occ(-c3ccccc3)c2c1	none (no result: ATXN2 expr inh)
C=CCN1C(=O)/C(=C/C=C2/N(CC)c3ccc(S(=O)(=O)N(C)C)cc3N2CC)SC1=S	MCF10A rerep inconclusive, ATXN viability 0.89µM (no result: ATXN2 expr inh)
COc1ccc(-n2c(C)cc(C(=O)CCl)c2C)cc1	MCF10A rerep 6.51µM, SW480 rerep 2.59µM, ATXN viability 26.7µM, IL1B secr inh -77.1, ATXN2 expr inh 29.9µM
CC1(C(=O)NCc2ccccc2)Cc2c(-c3cccc(C(N)=O)c3)ccnc2O1 (configuration not stated)	ATXN viability inconclusive (no result: MCF10A rerep, SW480 rerep)
Cc1ccc(NC(=O)CSc2nccn2C2CCCC2)cc1	none (no result: MCF10A rerep, SW480 rerep, ATXN viability, IL1B secr inh, ATXN2 expr inh)
Cc1noc(C)c1COc1ccccc1C(=O)NNC(=O)c1ccccc1F	none
CCc1ccc(CNC(=O)CN2C(=O)CSc3c2c(C)nn3-c2ccccc2)cc1	none (no result: MCF10A rerep, SW480 rerep, IL1B secr inh)
Cc1cccc(OCC(=O)NCC2(N3CCN(C)CC3)CCCCC2)c1C	none (no result: MCF10A rerep, SW480 rerep, ATXN viability, IL1B secr inh, ATXN2 expr inh)
Cc1cccc(N2C(=O)C=CC2=O)c1	MCF10A rerep 21µM, SW480 rerep inconclusive
CCCCc1ccc(NC(=O)CC(C)(C)C)cc1	MCF10A rerep inconclusive, PINK1 expr mod inconclusive, IL1B secr inh -76.3
CCCOc1ccc(CNC(=S)Nc2ccccc2)cc1Cl	MCF10A rerep inconclusive, PINK1 expr mod inconclusive, SW480 rerep inconclusive, IL1B secr inh -79
CCc1ccccc1NC(=O)c1ccc(CN2CCC(Cc3ccccc3)CC2)cc1	MCF10A rerep inconclusive, SW480 rerep inconclusive, IL1B secr inh -80
O=C(COc1ccc(Cl)cc1)Nc1ncc([N+](=O)[O-])s1	MCF10A rerep inconclusive, PINK1 expr mod 16µM, ATXN viability inconclusive, ATXN2 expr inh inconclusive

High-throughput results (PubChem)
